GRK2 aptamer HTS = inhibitors of human GRK2 displacing RNA aptamer. bead flow cytometry, FAM-aptamer displacement from GRK2. 0.59% of 330,000 active. P25098. inhibition of aptamer binding, % at 10 µM;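 active = inhibition of aptamer binding above 40%, roughly 3 SD of noise, on plates passing a quality check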;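 note: median bead fluorescence of bound FAM aptamer so fluorescent compounds give negative values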
NTR1 ag = NTR1 (human) agonism. P30989. NTR1-U2OS beta-arrestin-GFP spot imaging, agonist mode. activation, % at 20 µM. 0.17% of 330,000 active;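 active = activation at or above 40% of the spot to cytoplasm intensity ratio, with at least 20 cells analyzed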
Target sequence (P30989 whole entry, looked up): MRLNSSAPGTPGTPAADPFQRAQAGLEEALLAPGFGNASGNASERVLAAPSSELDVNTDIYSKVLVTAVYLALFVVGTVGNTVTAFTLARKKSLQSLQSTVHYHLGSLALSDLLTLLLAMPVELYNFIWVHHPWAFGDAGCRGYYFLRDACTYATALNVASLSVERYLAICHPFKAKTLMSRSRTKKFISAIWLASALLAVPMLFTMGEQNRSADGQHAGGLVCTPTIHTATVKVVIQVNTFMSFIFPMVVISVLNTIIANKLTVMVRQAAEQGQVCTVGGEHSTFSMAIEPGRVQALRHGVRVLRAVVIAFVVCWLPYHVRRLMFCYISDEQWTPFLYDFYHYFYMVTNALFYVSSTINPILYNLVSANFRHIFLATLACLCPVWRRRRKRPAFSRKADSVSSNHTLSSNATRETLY
Beta2AR agonist = human beta-2 adrenergic receptor agonism by FAP; P07550; Am2.2-beta2AR cells, FAP receptor internalization, flow cytometry; response, % (concentration not given with the values); 0.43% of 340,000 active; AID 504454;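 active = response above a set limit, near 3 SD of response in nonfluorescent compounds, cut at about 42% in these data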
VLA-4 inh = inhibition in a human VLA-4 binding assay; AID 2557; P13612; VLA-4 expressing cells, ligand binding flow cytometry; inhibition, % (about 7 µM as worked out from the volumes in the protocol); 0.2% of 330,000 active; in the data active = inhibition above about 50%
A1 inh = inhibitors of the anti-apoptotic protein A1, read as caspase activation. AID 2462. caspase activation, % (no concentration beside the values). MEF A1-2A-BIM cells, Caspase-Glo 3/7 luminescence, 3 h; percent of clofoctol response, vehicle zero. 0.066% of 330,000 active;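 active = over half of replicate activation scores above 10%, or exactly half above 10 with the replicate mean above 10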
VLA-4 allo CP = confirmation of allosteric modulators of human VLA-4 integrin. shares compounds with VLA-4 inh. U937 cells, HUTS-21 LIBS mAb binding, flow cytometry; LDV ligand present at threefold Kd. inhibition, % at 6.7 µM. 2% of 1,300 active. AID 2813; in the data active = inhibition above about 40%
GRK2 inh confirm = human GRK2 inhibition confirmation, cherry pick 1; shares compounds with GRK2 aptamer HTS; AID 504451; bead-bound GRK2, FAM-aptamer displacement, flow cytometry; aptamer displacement, % at 10 µM; 4% of 2,000 active;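 active = aptamer displacement above 40%, near three times the noise of non-fluorescent compounds, on plates passing quality checks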;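 note: negative values mostly reflect intrinsic compound fluorescence rather than true enhancement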
FAM quench CP1 = quenches fluorescent RNA aptamer, GRK2 hit artifact. shares compounds with GRK2 aptamer HTS. Carboxyfluorescein RNA aptamer on beads, flow cytometry quenching; hits give low values. fluorescence response (% of DMSO), % at 10 µM. 2,000 tested, under 10 active;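 active = compounds that quench the bead-bound fluorescent RNA probe, cutting fluorescence to under half of the solvent control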;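 note: counterscreen run without GRK2 so only probe quenching by compound is measured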
B2AR ag CP1 = agonists of human beta-2 adrenergic receptor; shares compounds with Beta2AR agonist; Am2.2-beta2AR cells, FAP surface receptor, flow cytometry; hits give low values; percent response (surface receptor), % at 10 µM; 25% of 1,100 active; AID 540358;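 active = surface receptor percent response at or below 58%, roughly 3 SD from nonfluorescent compounds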
FAP fluor counter = fluorescence artifact in beta-2AR agonist FAP counterscreen; Am2.2 cells, FAP fluorogen flow cytometry; hits give low values; shares compounds with Beta2AR agonist; calls only at 10 µM; 1,100 tested, under 10 active;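 active = percent response below a set limit in fluorescence channel 1 and below 50% in channel 8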
Large screens that a line does not name were inactive (follow-up assays come after a bar, where shown); ! = repeats disagree. Sampled rows, rich in hits. Any-hit rate of the full collection: about 1.3%.

COc1ccc(-n2c(=S)[nH]c3cc(C(=O)NCCCN4CCOCC4)ccc3c2=O)cc1OC	VLA-4 inh 55.5 | VLA-4 allo CP inactive
CN(C(=O)COC(=O)c1ccc2c(c1)OCO2)C1CCCCC1	none
CCOc1ccc2[nH]c(C(=O)N/N=C/c3ccc(OC)cc3)cc2c1	Beta2AR agonist 52, VLA-4 inh 56 | VLA-4 allo CP inactive
Cc1cc(Cl)ccc1NC(=O)CN1CCCC1	none
COC(=O)c1cc2c(ccn2-c2ccc(F)cc2)n1C(C)C	GRK2 aptamer HTS 67.0, VLA-4 inh 62.9 | VLA-4 allo CP inactive | GRK2 inh confirm inactive | FAM quench CP1 inactive
c1cncc(-c2nc(NCc3ccc4c(c3)OCO4)c3ccccc3n2)c1	none | B2AR ag CP1 inactive | FAP fluor counter inactive
COc1ccc(N(CC(=O)Nc2ccc(F)c(F)c2)S(=O)(=O)c2c(C)n[nH]c2C)cc1	none | VLA-4 allo CP inactive
COc1ccc(-c2cc(C(=O)N3CCN(c4cccc(C)c4C)CC3)c3ccccc3n2)cc1OC	none | VLA-4 allo CP inactive
O=c1c2ccccc2nc2n1CCc1c-2[nH]c2ccccc12	VLA-4 inh 51.4 | VLA-4 allo CP inactive | GRK2 inh confirm inactive | FAM quench CP1 inactive
CCOc1cc(C(=S)N2CCOCC2)ccc1OS(=O)(=O)c1ccccc1[N+](=O)[O-]	none | B2AR ag CP1 inactive | FAP fluor counter inactive
O=c1cc(C(F)(F)F)nc(-n2[nH]c3c(c2=O)CCCC3)[nH]1	VLA-4 inh 49.7 | VLA-4 allo CP inactive
O=C(COC(=O)c1ccccc1)NC1CCCCCC1	none | VLA-4 allo CP inactive
CC(C)(C)OC(=O)N/N=C/c1ccc(Br)cc1	VLA-4 inh 49.6 | VLA-4 allo CP inactive
c1ccc(C(Cc2nc(-c3cccnc3)no2)c2ccccc2)cc1	VLA-4 inh 92 | VLA-4 allo CP inactive
CCN(C[C@H]1N[C@@](Cc2ccccc2)(C(=O)OC)[C@H]2C(=O)N(Cc3ccccc3)C(=O)[C@@H]12)C(=O)c1ccc(F)cc1	none (no result: A1 inh) | VLA-4 allo CP inactive
O=C(NCc1ccccc1F)C1CCCN(S(=O)(=O)c2ccc(-n3cnnn3)cc2)C1 (stereo unspecified)	none | GRK2 inh confirm inactive | FAM quench CP1 inactive
COc1ccc2c(C)cc(SCC(=O)Nc3c(C)n(C)n(-c4ccccc4)c3=O)nc2c1	VLA-4 inh 94 | VLA-4 allo CP inactive
CCOc1ccc(-c2cc(C(=O)NCCCn3ccnc3)c3ccccc3n2)cc1	none
O=C1C2C3C=CC(CO)(O3)C2C(=O)N1c1ccccc1-c1ccccc1 (stereo unspecified)	Beta2AR agonist 55.4, VLA-4 inh 49.8 | VLA-4 allo CP inactive
O=C(NC(=S)Nc1cccc(Cl)c1Cl)C1CC1	none
O=C(/C=C/c1ccccc1)NNc1ccc(Cl)cc1	VLA-4 inh 55 | VLA-4 allo CP inactive
CC(C)Oc1cccc(-c2cc(C(=O)N3CCN(c4ncccn4)CC3)c3ccccc3n2)c1	none | VLA-4 allo CP inactive
O=C(c1cc(-c2ccncc2)nc2ccc(Br)cc12)N1CCN(c2ccccn2)CC1	GRK2 aptamer HTS 93.0 | VLA-4 allo CP inactive | GRK2 inh confirm inactive | FAM quench CP1 inactive
COc1cc(/C=C(\C#N)c2ccccn2)ccc1OCc1ccccc1Cl	none (no result: NTR1 ag)
COc1ccc(N(CC(=O)Nc2cc(Cl)ccc2C)S(=O)(=O)c2c(C)n[nH]c2C)cc1	none
CCOC(=O)CSC1=C(C#N)C(c2ccc(Cl)cc2)CC(=O)N1 (stereo unspecified)	none
CN(C(=O)c1ccc(N2CCCCC2)c([N+](=O)[O-])c1)C1CCS(=O)(=O)C1 (stereo unspecified)	none | GRK2 inh confirm inactive | FAM quench CP1 inactive
CCCCCCOc1ccc(N2C(=O)CC(N3CCC(C(=O)OCC)CC3)C2=O)cc1 (stereo unspecified)	none | VLA-4 allo CP inactive
COC(=O)[C@]1(Cc2ccccc2)N[C@H](CN(C)C(=O)Nc2ccc(OC)cc2)[C@@H]2C(=O)N(Cc3ccccc3)C(=O)[C@@H]21	none | VLA-4 allo CP inactive
CCC(=O)Nc1ccccc1C(=O)C(=O)Nc1ccccc1	none | GRK2 inh confirm inactive | FAM quench CP1 inactive
COCCNC(=O)c1ccccc1N(Cc1ccccc1)S(=O)(=O)c1ccccc1	none
O=C(c1cc(-c2cccs2)nc2ccccc12)N1CCN(S(=O)(=O)c2ccccc2)CC1	none | VLA-4 allo CP inactive
O=C(Nc1cccc2ccccc12)OCc1cncs1	none
Cc1noc(C)c1CSc1ncnc2sc3c(c12)CCCCC3	none | VLA-4 allo CP inactive
CC(C)CCNC(=O)C1CCCN(S(=O)(=O)c2ccc(-n3cnnn3)cc2)C1 (stereo unspecified)	none
Cc1cc(C)cc(-n2c(C)cc(/C=N/NC(=O)c3ccncc3)c2C)c1	none
COc1ccc(CCNCC(O)c2ccccc2)cc1 (stereo unspecified)	none | B2AR ag CP1 inactive | FAP fluor counter inactive
Cc1ccc(NC(=O)c2cc(N3C(=O)C=CC3=O)ccc2N2CCOCC2)cc1Cl	GRK2 aptamer HTS 71.0, Beta2AR agonist 76.2, VLA-4 inh 83.3, A1 inh 15.2 (no result: NTR1 ag) | VLA-4 allo CP 51.7 | GRK2 inh confirm inactive | FAM quench CP1 inactive
OC(c1cc(C(F)(F)F)nc2c(C(F)(F)F)cccc12)C1CCCCN1 (stereo unspecified)	none | B2AR ag CP1 inactive | FAP fluor counter inactive
CCN1CCN(C(=O)Cn2nc(C)c3sc4ccccc4c3c2=O)CC1	none
CCOc1ccc(S(=O)(=O)NC2CCCCCC2)cc1	none
COc1ccc(-c2nc(C)ncc2-c2ccc(Cl)cc2)c(O)c1	VLA-4 inh 68 | VLA-4 allo CP inactive
O=C(CSc1ccccc1)NCC1(N2CCOCC2)CCCCC1	none
Cc1cccc(C)c1NC(=O)CN(C)CC(=O)c1c(N)n(Cc2ccccc2)c(=O)n(C)c1=O	none | GRK2 inh confirm inactive | FAM quench CP1 inactive
Cc1ccc(NC2C(=O)NC(=O)NC2=O)cc1	none (no result: GRK2 aptamer HTS, NTR1 ag, VLA-4 inh, A1 inh)
CCOCC(O)CNc1ccccc1 (stereo unspecified)	none | VLA-4 allo CP inactive
CSc1ccc2c(c1)C(N1CCN(C)CC1)Cc1ccccc1S2 (stereo unspecified)	Beta2AR agonist 60.5!, VLA-4 inh 55.3! | VLA-4 allo CP inactive | B2AR ag CP1 inactive | FAP fluor counter inactive

From PubChem
